Pf growth 48h – Primary qHTS for delayed death inhibitors of the malarial parasite plastid, 48 hour incubation | P. falciparum luciferase growth in erythrocytes, 48 h | Potency, µM (titrated, usually from 28.7 µM), usual class: inhibitors | 310,000 compounds, 5.9% hits
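In quantitative HTS format, infected erythrocytes bearing luciferase-reporter parasites were treated for a single generation at 37 C. Luminescence after adding detection reagent served as the growth measure.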
Pf growth 96h – Primary qHTS for delayed death inhibitors of the malarial parasite plastid, 96 hour incubation | P. falciparum luciferase reporter growth, 96 h | 320,000 compounds, 6.9% hits | AID 504834, 2011 | Potency, µM (series often up to 28.7 µM), usual class: inhibitors
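Delayed-death screen, second-generation endpoint: infected erythrocytes, 2% hematocrit, 0.05% parasitemia final; 96 hours at 37 C, 5% CO2; luciferase detection reagent; luminescence decrease equals reduced growth.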
HCMV inh – qHTS Assay for inhibitors of the human cytomegalovirus (HCMV). activity change, negative = inhibition, % at 57.5 µM. AID 1259415, 2018. HFF cells, HCMV-luciferase reporter, 72 h; active compounds read low. 410,000 compounds, 4.5% hits; in the data active = activity change below about -60%; inconclusive = no clear call, values can overlap the other calls; inactive = above about -39%
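Screen run at 2 compound doses on HFFs infected with reporter HCMV, MOI 1 PFU/cell. Luciferase activity from cell lysates at 72 h post infection gave inhibition relative to buffer-only and Salinomycin wells.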
FBPA Giardia inh – qHTS Assay for Inhibitors of Fructose-1,6-bisphosphate Aldolase from Giardia Lamblia. A8B2U2. purified Giardia FBPA. Potency, µM (highest dose often 59.6 µM), usual class: inhibitors. 290,000 compounds, 0.71% hits; also: nearly all actives have a fitted effect of over 55% in size
Target sequence (A8B2U2 whole entry, looked up): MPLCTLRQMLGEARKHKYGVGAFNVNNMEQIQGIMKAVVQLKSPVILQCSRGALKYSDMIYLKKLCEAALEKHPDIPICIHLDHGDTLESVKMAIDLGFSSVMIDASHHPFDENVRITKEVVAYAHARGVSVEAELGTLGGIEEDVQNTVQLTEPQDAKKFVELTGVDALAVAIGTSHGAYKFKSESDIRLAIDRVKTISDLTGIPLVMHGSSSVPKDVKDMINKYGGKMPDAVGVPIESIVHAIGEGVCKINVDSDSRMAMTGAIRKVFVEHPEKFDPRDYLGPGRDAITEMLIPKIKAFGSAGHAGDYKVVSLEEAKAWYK
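40 nM FBPA preincubated 10 min at RT with compound (up to 57.5 uM final), then substrate plus GAPDH/TPI/NAD/arsenate coupling and diaphorase/resazurin added. Fluorescence read after 20 min at RT, 525/598 nm.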
Sm TGR inh – qHTS Assay for the Inhibitors of Schistosoma Mansoni Peroxiredoxins | purified TGR, DTNB reduction, TNB absorbance 405 nm | Potency, µM (highest dose often 114 µM), usual class: inhibitors | 360,000 compounds, 3% hits | AID 485364, 2010; also: nearly all actives have a fitted effect of over 60% in size
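TGR 20 nM + NADPH 100 uM (dispensed conc.), cpd preinc 15 min RT; start with NADPH (500 uM addition) then DTNB (15 mM addition). Kinetic TNB absorbance, 405 nm filter. Four-parameter Hill fit across titration.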
Numbers stand for hits; - = inactive; ? = inconclusive; . = not tested or not shown; ! = a repeat was not active; [ ] = dose if it differs, or a comment. Rows were chosen to be rich in hits. Some 14% of all compounds tested hit in one or more screens of this group. Unless noted, calls follow the shape of the dose curve; as a rule, active = well fitted curve in the direction sought with a large enough effect; inconclusive = small, poorly fitted or top-dose-only effect, or another doubt; inactive = no such curve, though single readings can be large; an effect the other way counts as inactive or inconclusive.

SMILES	Pf growth 48h	Pf growth 96h	HCMV inh	FBPA Giardia inh	Sm TGR inh
COc1cccc(CN(C)C(=O)C2CCN(S(=O)(=O)c3ccc(C)cc3)CC2)c1OC	13µM	12µM	-	.	-
O=C(Nc1ccc(N2CCOCC2)cc1)c1ccc(COc2ccccc2)cc1	-	?	-73	-	-
Cc1cccc(C)c1NC(=O)Cn1nnc(C(=O)Nc2c(C)cccc2C)c1N	.	.	-	.	-
O=C(CCl)Nc1cn(-c2ccccc2)nc1-c1ccc(F)cc1	-	?	-72.2	-	31.6µM
C[C@@]12C=CC(=O)C=C1CC[C@@H]1[C@@H]2[C@H](O)C[C@]2(C)[C@@H]1CC[C@]2(O)C(=O)CO	.	.	.	-	.
CCOc1cc(C(=O)NCc2ccc3c(c2)CCN3C(=O)c2ccc(F)cc2)cc(OCC)c1OCC	.	.	-	.	-
CC(C)(C)OC(=O)N1CCC(NC(=O)c2ncn(Cc3ccccc3)c2C(=O)NC2CCN(C(=O)OC(C)(C)C)CC2)CC1	5.2µM	?	-	.	-
Cc1cc(C)cc(NS(=O)(=O)c2cccs2)c1	-	-	-	-	-
CCN1C(=O)N(C)C2(c3ccccc3)N(C)C(=O)N(C)C12c1ccccc1 (centres undefined)	-	-	-	-	-
Cc1cccc(S(=O)(=O)c2cn(Cc3ccc(F)cc3)c3cc(N4CCCCC4)c(F)cc3c2=O)c1	.	.	-	.	-
CCc1ccc(NC(=O)C(=O)NCC(c2cccnc2)N2CCN(c3ccc(F)cc3)CC2)cc1 (centres undefined)	.	.	-	.	-
CCn1c(C)[n+](CCOCC[n+]2c(C)n(CC)c3cc(Cl)c(Cl)cc32)c2cc(Cl)c(Cl)cc21	.	10µM	-	-	-
COC(=O)c1cc2c(c3c4cc(OC)ccc4n(S(=O)(=O)c4ccc(F)cc4)c13)C(=O)N(Cc1ccccc1)C2	.	.	-	.	.
COc1cc2c(cc1OC)C1=NC(=O)CN1C(SCc1ccccc1)=N2	10µM	.	-	?	-
COc1ccc(C2C(C(C)=O)=C(C)Nc3ncnn32)cc1[N+](=O)[O-] (centres undefined)	-[0.00184 µM]	4.15µM	-	-	-
Cn1c(CN2CCCCC2)nc2cc(NC(=O)c3ccc(F)cc3)ccc21	-	?	-62	-	-
O=C(Nc1ccc(NC(=O)C2CC2)cc1)c1cccs1	-	10µM	-77	-	-
COc1cc(C2C3=C(CCCC3=O)Nc3[nH]n(-c4ccccc4)c(=O)c32)ccc1O (centres undefined)	5.2µM	?	-	?	?
FC(F)(F)c1ccccc1CN1CCC(Cc2ccccc2)CC1	-	?	-	?	-
CC1CCCN(CCCNC(=O)c2ccc3c(c2)N(Cc2ccccc2F)C(=O)c2ccccc2S3(=O)=O)C1 (centres undefined)	2.1µM	?	-70!	.	-
CCC(Oc1ccccc1)C(=O)Nc1ccccc1N1CCCCC1 (centres undefined)	-	-	-	-	-
COc1ccccc1CNC(=O)c1cc2c(C)nn(Cc3ccc(F)cc3)c2s1	?	11.7µM	-	-	-
O=C(Cc1ccccc1F)N1CCC(c2nc3c(nnn3Cc3cccc(Cl)c3)c(=O)[nH]2)CC1	.	.	-62	.	-
CSc1nc2ccccc2c(=O)n1C1CCCCC1	-	1.47µM	?	-	-
Cc1ccc(C)c(-n2c(N)c(C#N)c3nc4ccccc4nc32)c1	.	.	-	.	-
SMILES	Pf growth 48h	Pf growth 96h	HCMV inh	FBPA Giardia inh	Sm TGR inh
Cc1ccc(-c2cc(C(=O)Nc3ccc(S(=O)(=O)Nc4ncccn4)cc3)[nH]n2)c(O)c1C	?	9.3µM	?	-	-
O=C(N/N=C/c1ccc(O)cc1O)NC12CC3CC(CC(C3)C1)C2	?	-	-	-	-
O=C(NCc1ccccc1)C1=C[C@@H](c2ccccc2)C[C@@H](OCc2ccc(CO)cc2)O1	?	9.28µM	-	?	50.1µM
Cc1ccc(C)c(OCC(=O)N/N=C/c2c(C)nn(-c3ccccc3)c2Cl)c1C	-	-	-67.8	-	-
CN1CCN(S(=O)(=O)c2ccc(NC(=S)NC(=O)c3ccc(Cl)cc3)cc2)CC1	4.65µM	2.33µM	-	-	22.4µM
CCc1nc2c(OCc3ccc(F)c(F)c3)cccn2c1N(C)C(=O)c1ccncc1	.	.	-	.	.
